Screening results (PubChem)
TGFb inhibitor = blocks TGF-b signaling | HepG2 CAGA-GFP TGF-b/SMAD3 reporter, GFP fluorescence, 18 h; TGF-beta stimulated, 500 pg/mL final | Potency, µM (highest dose often 46.1 µM), for the others: at the highest dose activity, negative = inhibition, hits mostly inhibitors | hit rate 1.2% among 410,000; note: potency is the fitted concentration of half-maximal effect; % is set by controls: 0 for no effect and ±100 for the full control effect; nearly all actives have a fitted effect of over 65% in size
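HEPG2 CAGA-GFP, 1000 cells/well; 2 h settle, 37 C; cpd via pin tool; TGF-b 500 pg/mL final; 18 h, 37 C; GFP imaging ex488/em500-530; %Activity normalised to -TGF-b and +DMSO controls; CRC fit, curve class.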
ATXN2 expr inh = inhibitors of ATXN2 expression. AID 1745845. Potency, µM (doses to about 57 µM), for the others: at the highest dose activity change, negative = inhibition, usual class: inhibitors. HEK-293 ATXN2-luciferase reporter, luminescence, 24 h. hit rate 0.72% among 360,000; note: potency is the fitted concentration of half-maximal effect; % is set by controls: 0 for no effect and ±100 for the full control effect; nearly all actives have a fitted effect of over 55% in size
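ATXN2-luciferase reporter cells (luciferase flanked by upstream and downstream ATXN2 gene portions) were treated 24 h at 37 °C with compounds at up to 57 uM. SteadyGlo luminescence gave expression; GF-AFC fluorescence gave viability.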
CtBP-E1A blk = inhibitors of CtBP/E1A interaction; AlphaScreen GST-E1A/His-CtBP binding, 1536-well; hits give low values; AID 651724; hit rate 0.49% among 340,000; activity change, % (test concentration not listed); in the data active = activity change below about -65%; inconclusive = mostly about -30% to -63%; note: % is set by controls: 0 for no effect and ±100 for the full control effect
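Homogeneous bead-based format: GST-tagged E1A captured on glutathione donor beads, His-tagged CtBP on nickel acceptor beads; compounds precede bead addition by 2 h at 37 °C.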
Six1-Eya2 inh = inhibitors of human Six1/Eya2 interaction; Q15475+O00167; AlphaScreen GST-Six1/His-Eya2 binding, biochemical; hits give low values; activity change, % (no concentration beside the values); hit rate 0.56% among 360,000; in the data active = activity change below about -65%; inconclusive = mostly about -30% to -63%; note: % is set by controls: 0 for no effect and ±100 for the full control effect
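AlphaScreen with GST-Six1 and His-Eya2 (5X mix: 250 nM and 500 nM), glutathione donor and nickel acceptor beads; buffer 50 mM Tris pH 8.0, 300 mM NaCl, 1 mM TCEP; 1 h at 37 C in the dark.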
HepG2 tox = counter-screen for TGF-b inhibitors: cytotoxicity in HepG2 cells | HepG2 CAGA-GFP viability, ATP luminescence, 18 h | Potency, µM (highest dose often 46.1 µM), without a hit: top-dose activity change, negative = cytotoxicity, hits mostly cytotoxic | hit rate 0.76% among 410,000 | AID 588856; note: potency is the fitted concentration of half-maximal effect
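HepG2 CAGA-GFP cells (1000/well, DMEM with 1% FBS) received compound, then TGF-beta at 500 pg/mL final, and were incubated 18 hours at 37 degrees C. Viability was read by CellTiter-Glo luminescence. Media-only wells were set as complete cell-killing and DMSO as no toxicity.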
S2 tox = viability counter-screen for ATXN expression inhibitors; S2 cells (HEK-293 line with an ATXN2-luciferase reporter) viability, CellTiter-Fluor protease fluorescence, 24 h; Potency, µM (titrated, usually from 56.7 µM), most hits filed as cytotoxic; hit rate 0.49% among 400,000; note: potency is the fitted concentration of half-maximal effect; nearly all actives have a fitted effect of over 40% in size
* = called active by the depositor; i = inactive; ? = inconclusive; nt = not tested or not shown; [ ] = dose if it differs, or a comment. Compounds with a hit are over-represented: about 2.8% of the library has one in this group of screens. Unless noted, calls come from the whole dose curve; as a rule, active = well fitted curve in the direction sought with a large enough effect; inconclusive = small, poorly fitted or top-dose-only effect, or another doubt; inactive = no such curve, though single readings can be large; an effect the other way counts as inactive or inconclusive.

SMILES | TGFb inhibitor | ATXN2 expr inh | CtBP-E1A blk | Six1-Eya2 inh | HepG2 tox | S2 tox
Cc1cccc2sc(NC(=O)CCNS(=O)(=O)c3cccc4nonc34)nc12 | ? | -4% | -23 | -24 | 20µM* | i
NC(Cc1ccc(Cl)cc1)c1csc(Nc2ccc(-c3ccccc3)nn2)n1 (stereo not drawn) | ? | ? | -5 | -2 | -88% | ?
C(=C\c1nc2ccccc2s1)/c1ccc2c(c1)OCO2 | 4% | nt | nt | nt | -25% | nt
CC(C)N(C(=O)CSc1cn(CC(=O)N2CCCCCC2)c2ccccc12)C(C)C | 13µM* | nt | nt | nt | -24% | nt
Cc1nn(-c2ccccc2)c(C)c1/C=C/C(=O)OCC(=O)NC1CCS(=O)(=O)C1 (stereo not drawn) | 0% | 9% | -75* | -3 | -27% | i
COc1ccc(/C=C/c2ccnc3ccccc23)cc1 | ? | nt | nt | nt | -32% | nt
CCOc1cccc(C2C(C#N)=C(N)Oc3cc(C)[nH]c(=O)c32)c1OCC (stereo not drawn) | 7% | nt | nt | 1 | 5% | i
COc1ccc(C(C[N+](=O)[O-])c2c(C)cc3ccccn23)cc1 (stereo not drawn) | 6% | -5%[11.3 µM] | ? | -24 | 18% | i
CCS(=O)(=O)N1CCc2cc(C(=O)N3CCN(c4cccc(C(F)(F)F)c4)CC3)ccc21 | 11µM* | ? | nt | nt | -32% | ?
CCc1ccc2c(c1)NC(=O)C2(C)Cc1ccc(C(F)(F)F)o1 (stereo not drawn) | ? | ? | 1 | 3 | -42% | ?
CCOc1ccccc1-n1c(SCC(N)=O)nnc1-c1ccccc1 | 7% | 2% | 4 | 3 | 3% | i
CN1C2CCC1/C(=C\c1ccccc1)C(=O)/C2=C\c1ccccc1 | 0% | 25µM* | 6 | 1 | -25% | ?
CCN(CC)c1ccc(/C=C/c2cccc[n+]2C)c(OC)c1 | 26% | 3.2µM* | 0 | 11 | -16% | 8.9µM*
Cc1ccc2nc(-c3ccc(Cl)cc3)c(CC3CCCCC3)n2c1 | -29% | 8% | -6 | -4 | -42% | ?
CC(=O)O[C@]1(C(C)=O)CC[C@H]2[C@@H]3C=C(Cl)C4=CC(=O)[C@@H]5C[C@H]5[C@]4(C)[C@@H]3CC[C@@]21C | nt | -15% | nt | nt | nt | nt
Cc1ccc(S(=O)(=O)N2CCN(c3ccc(C(F)(F)F)cc3[N+](=O)[O-])CC2)cc1 | ? | -30% | -20 | -24 | -24% | i
C[C@@H]1[C@@H](Sc2ccccc2)CC(=O)O[C@@H]1c1ccc(-c2ccccc2)cc1 | ? | 18µM* | 5 | 4 | 11µM* | 22µM*
CCN(CCNCC(O)COc1ccccc1C(C)C)c1cccc(C)c1 (stereo not drawn) | ? | ? | -26 | -23 | 16µM* | nt
Cc1ccccc1OCc1nc(-c2ccc(NC(=O)c3ccc4c(c3)OCO4)cc2)no1 | ? | ? | 16 | 0 | 20µM* | ?
N#CC1=C(SCC(=O)NC23CC4CC(CC(C4)C2)C3)NC(=O)C(C#N)C12CCCCC2 (stereo not drawn) | 11µM* | ? | -10 | 1 | -26% | ?
Cc1ccc(-n2nc3c(=O)n(CC(=O)NCCc4ccco4)nc(C)c3c2C)cc1 | 22µM* | 0% | 10 | 9 | -93% | i
CC1CCCN(c2ccc3nc4ccccc4c(=O)n3n2)C1 (stereo not drawn) | ? | ? | 15 | -67* | -53% | i
CC(C)=CCCC(C)=CCCC(C)=CCCC(C)=CCCC(C)=CCCC(C)=CCCC(C)=CCCC(C)=CCCC(C)=CCO | nt | 8% | nt | nt | nt | nt
CCCCS(=O)(=O)c1oc(-c2cccs2)nc1S(=O)(=O)c1ccc(F)cc1 | 5µM* | nt | nt | nt | 5.6µM* | nt
O=C(Nc1cc(S(=O)(=O)N2CCCCC2)ccc1Cl)c1ccccc1NS(=O)(=O)c1ccc(F)cc1 | 3.5µM* | ? | 2 | 3 | -29% | ?
SMILES | TGFb inhibitor | ATXN2 expr inh | CtBP-E1A blk | Six1-Eya2 inh | HepG2 tox | S2 tox
CCC(CC)C1C(C#N)=C(N)Oc2n[nH]c(C)c21 (stereo not drawn) | 9% | -19% | -2 | -1 | -60% | i
CCC1=NN(C(=O)c2ccc(Cl)cc2)C(O)(c2ccccc2)C1 (stereo not drawn) | ? | nt | nt | -1 | -88% | ?
CCOc1ccc(Br)cc1CNc1ccc2c(c1)OCCO2 | 18% | 1% | ? | -77* | -11% | i
CN(CCCNC(=O)c1ccc(/C=N/O)nc1)CCCN(C)Cc1ccccc1 | -4% | ? | ? | ? | -30% | ?
Cc1c(C(=O)N/N=C/c2ccc(Cl)cc2)[nH]c2ccc(Cl)cc12 | 2µM* | nt | nt | -4 | 10µM* | ?
Cc1ccc(Nc2nc(N)nc(CCl)n2)cc1 | ? | 11µM* | -2 | -1 | -23% | nt
CC1CC(C)CN(C(=O)c2ccc3c(c2NCCO)C(=O)c2ccccc2C3=O)C1 (stereo not drawn) | -19% | -6% | ? | -70* | 11% | ?
CCn1ccc2cc(S(=O)(=O)N3CCCN(C(=O)Nc4ccc(C)cc4)CC3)ccc21 | -12% | 1% | nt | nt | -15% | i
CCOC(=O)c1c(NC(=O)C2C3C=CC(C3)C2C(=O)O)sc2c1CC(C)(C)OC2 (stereo not drawn) | 3% | -22%[11.3 µM] | 1 | 5 | -2% | i
O=C(Oc1ccc(C(=S)N2CCOCC2)cc1)c1ccc(Br)cc1 | -9% | 1% | 8 | -89* | -3% | i
C=CCNc1oc(COc2ccc(C)cc2)nc1C#N | 11% | 35% | -1 | -9 | -3% | i
CCc1ccccc1S(=O)(=O)Cc1ccc(C(=O)NCc2ccc(Cl)cc2)o1 | ? | ? | nt | nt | -32% | ?
Cc1cc(-c2cc(F)cc3c2OC(CNC(=O)CCn2cncn2)C3)ccc1F (stereo not drawn) | nt | nt | nt | nt | nt | i
CCCOc1ccc(C(=O)C(CN2CCCC2)c2ccccc2)cc1 (stereo not drawn) | ? | ? | 3 | -3 | -92% | ?
C=CCc1c(C)nc(C)nc1N/N=C/c1ccccc1O | ? | -38% | -92* | -81* | -48% | ?
CN(CCC#N)c1ccc(/C=C/c2ccnc3ccccc23)cc1 | ? | nt | nt | nt | -37% | nt
COc1ccc(N(C(=O)CCl)C(C(=O)NCCc2ccccc2)c2cccs2)cc1 (stereo not drawn) | ? | 28µM* | -3 | -2 | 16µM* | 13µM*
CCc1ccc(/C=C/C(=O)C2C(=O)c3ccccc3C2=O)cc1 | 0% | ? | 43 | 15 | -34% | i
O=C(CNC(=O)c1ccc2c(c1)OCO2)N/N=C/c1cc(Br)ccc1O | -1% | ? | -18 | -18 | -5% | i
